# From PubChem BioAssay (EPA / NIEHS)
# Values joined by “and” are separate entries in the source; they are usually repeats but may differ in a detail not shown here. Equal values may be shown once. The source holds several records for some structures; these can differ, active in one and inactive in another. Active and inactive are the calls of the source. How the source made its calls: active means hit-call score of the fitted dose curve at least 0.9, where 1 is the maximum; inactive means score below 0.9.
# Legend:
# [1] = read-out: Collagen IV, COL4A1 (gene 1282); test: BSK_MyoF_CollagenIV: BioMAP Diversity Plus: MyoF Assay for Collagen IV Biomarker Activity (AID 2284247); conditions: primary human lung fibroblasts
# How it was run: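 Lung fibroblasts (human primary) treated with chemicals were assayed after 24 h for Collagen IV using an ELISA, with DMSO serving as negative control and baseline for a positive-direction fit.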
# [2] = read-out: Plasminogen activator inhibitor-1 (PAI1), SERPINE1 (gene 5054); test: BSK_MyoF_PAI1: BioMAP Diversity Plus: MyoF Assay for Plasminogen activator inhibitor-1 (PAI1) Biomarker Activity (AID 2284256); conditions: primary human lung fibroblasts;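 on outcome: PAI-1 read 24 h after compound addition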
# How it was run: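 Primary human lung fibroblasts treated with chemical for 24 h; PAI-1 levels quantified by ELISA relative to DMSO. Cytotoxicity was assessed in parallel cultures by SRB total-protein staining (0.1% SRB after 10% TCA fixation, 560 nm).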
# [3] = read-out: Monokine induced gamma interferon (MIG), CXCL9 (gene 4283); test: BSK_KF3CT_MIG: BioMAP Diversity Plus: KF3CT Assay for Monokine induced gamma interferon (MIG) Biomarker Activity (AID 2284248); conditions: primary human keratinocytes with fibroblasts
# How it was run: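 Human keratinocyte–foreskin fibroblast co-culture; MIG measured by ELISA 24 h after chemical dosing, fitted upward versus DMSO. Cytotoxicity was assessed in parallel cultures by SRB total-protein staining read at 560 nm.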
# [4] = read-out: Vascular cell adhesion molecule 1 (VCAM1), VCAM1 (gene 7412); test: BSK_BF4T_VCAM1: BioMAP Diversity Plus: BF4T Assay for Vascular cell adhesion molecule 1 (VCAM1) Biomarker Activity (AID 2284249); conditions: primary human bronchial epithelial cells with fibroblasts
# How it was run: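 Cell-surface VCAM-1 quantified by ELISA after 24 h chemical exposure of human bronchial epithelial/dermal fibroblast co-cultures, with SRB staining in parallel wells for cytotoxicity; DMSO baseline, positive-direction fitting.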
# [5] = read-out: Collagen I, COL1A1 (gene 1277); test: BSK_hDFCGF_CollagenI: BioMAP Diversity Plus: hDFCGF Assay for Collagen I Biomarker Activity (AID 2284250); conditions: primary human foreskin fibroblasts
# How it was run: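 Readout: Collagen I by ELISA after 24 h compound treatment of primary human foreskin fibroblasts. Endpoint analysed for increases relative to DMSO; total protein by SRB in parallel wells flagged cytotoxicity.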
# [6] = read-out: Interferon-inducible T-cell alpha chemoattractant (ITAC), CXCL11 (gene 6373); test: BSK_hDFCGF_ITAC: BioMAP Diversity Plus: hDFCGF Assay for Interferon-inducible T-cell alpha chemoattractant (ITAC) Biomarker Activity (AID 2284251); conditions: primary human foreskin fibroblasts
# How it was run: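 Measured by ELISA, the chemokine level serves as the endpoint in human skin fibroblast primary cultures 24 h after compound addition. Increases relative to DMSO-treated wells define activity.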
# [7] = read-out: Plasminogen activator inhibitor-1 (PAI1), SERPINE1 (gene 5054); test: BSK_KF3CT_PAI1: BioMAP Diversity Plus: KF3CT Assay for Plasminogen activator inhibitor-1 (PAI1) Biomarker Activity (AID 2284252); conditions: primary human keratinocytes with fibroblasts
# How it was run: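 In this co-culture of primary human keratinocytes and foreskin fibroblasts, PAI-1 was measured by ELISA at 24 h and fitted upward from DMSO.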
# [8] = read-out: Monocyte Chemoattractant Protein-1 (MCP1), CCL2 (gene 6347); test: BSK_IMphg_MCP1: BioMAP Diversity Plus: IMphg Assay for Monocyte Chemoattractant Protein-1 (MCP1) Biomarker Activity (AID 2284253); conditions: primary human endothelial cells with macrophages
# How it was run: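 ELISA readout of MCP-1 at 24 hours in IMphg co-cultures of venular endothelial cells and macrophages, normalised to DMSO; parallel cultures stained with sulforhodamine B for overt cytotoxicity.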
# [9] = read-out: Interleukin-8 (IL8), CXCL8 (gene 3576); test: BSK_KF3CT_IL8: BioMAP Diversity Plus: KF3CT Assay for Interleukin-8 (IL8) Biomarker Activity (AID 2284254); conditions: primary human keratinocytes with fibroblasts
# How it was run: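 Human keratinocyte/foreskin fibroblast co-culture dosed 24 h; IL-8 measured by ELISA relative to DMSO. Parallel cultures stained with SRB for total protein to flag cytotoxicity.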
# [10] = read-out: Macrophage Inflammatory Protein-1 Alpha (MIP1a), CCL3 (gene 6348); test: BSK_IMphg_MIP1a: BioMAP Diversity Plus: IMphg Assay for Macrophage Inflammatory Protein-1 Alpha (MIP1a) Biomarker Activity (AID 2284255); conditions: primary human endothelial cells with macrophages
# How it was run: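 MIP-1a protein levels were quantified by ELISA after 24 h treatment of human endothelial cell–macrophage co-cultures, compared with DMSO. Parallel cultures were fixed with TCA and stained with 0.1% SRB to gauge overt cytotoxicity.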
structure (smiles),measurement,setting,value
CCOP(=S)(OCC)SCS(=O)(=O)CC,outcome,[1],inactive
same,outcome,[2],inactive
Cc1c([N+](=O)[O-])cc2c(c1[N+](=O)[O-])C(C)(C)CC2(C)C,AC50,[1],5.8 µM (active)
same,outcome,[2],inactive
O=C(O)C(F)(OC(F)(F)C(F)(F)C(F)(F)F)C(F)(F)F (stereo not given),outcome,[1],inactive
same,outcome,[3],inactive
same,outcome,[4],inactive
same,outcome,[5],inactive
same,outcome,[6],inactive
same,outcome,[7],inactive
same,outcome,[8],inactive
same,outcome,[9],inactive
same,outcome,[10],inactive
same,outcome,[2],inactive
NC(=O)C(F)(F)C(F)(F)F,outcome,[1],inactive
same,outcome,[3],inactive
same,outcome,[4],inactive
same,outcome,[5],inactive
same,outcome,[6],inactive
same,outcome,[7],inactive
same,outcome,[8],inactive
same,outcome,[9],inactive
same,outcome,[10],inactive
same,outcome,[2],inactive
Cc1ccc2c(c1N)C(=O)c1ccccc1C2=O,outcome,[1],inactive
same,outcome,[2],inactive
O=C(O)C=CC(F)(C(F)(F)F)C(F)(F)F,outcome,[1],inactive
same,outcome,[3],inactive
same,outcome,[4],inactive
same,outcome,[5],inactive
same,outcome,[6],inactive
same,outcome,[7],inactive
same,outcome,[8],inactive
same,outcome,[9],inactive
same,outcome,[10],inactive
same,outcome,[2],inactive
COC(=O)C(F)(F)C(F)(F)OC(F)(C(F)(F)F)C(F)(F)OC(F)=C(F)F (stereo not given),outcome,[1],inactive
same,outcome,[3],inactive
same,outcome,[4],inactive
same,outcome,[5],inactive
same,AC50,[6],4.67 µM (active) and 5.4 µM (active)
same,outcome,[7],inactive
same,outcome,[8],inactive
same,outcome,[9],inactive
same,outcome,[10],inactive
same,outcome,[2],inactive
OCC(F)(F)OC(F)(F)C(F)(F)OC(F)(F)CO,outcome,[1],inactive
same,outcome,[3],inactive
same,outcome,[4],inactive
same,outcome,[5],inactive
same,outcome,[6],inactive
same,outcome,[7],inactive
same,outcome,[8],inactive
same,outcome,[9],inactive
same,outcome,[10],inactive
same,outcome,[2],inactive
N#Cc1cc([N+](=O)[O-])ccc1N,outcome,[1],inactive
same,outcome,[2],inactive
O=C(O)C(F)(F)OC(F)(F)C(F)(F)OC(F)(F)F,outcome,[1],inactive
same,outcome,[3],inactive
same,outcome,[4],inactive
same,outcome,[5],inactive
same,outcome,[6],inactive
same,outcome,[7],inactive
same,outcome,[8],inactive
same,outcome,[9],inactive
same,outcome,[10],inactive
same,outcome,[2],inactive
CCCCOCCOP(=O)(OCCOCCCC)OCCOCCCC,outcome,[1],inactive
same,AC50,[2],0.0918 µM (active)
CCCCC(CC)COP(=O)(Oc1ccccc1)Oc1ccccc1 (stereo not given),AC50,[1],3.97 µM (active)
same,AC50,[2],16 µM (active)
C=CC(=O)OCC(F)(F)C(F)F,AC50,[1],45.7 µM (active)
same,outcome,[1],inactive
same,AC50,[3],52.2 µM (active)
same,outcome,[3],inactive
same,AC50,[4],30 µM (active)
same,outcome,[4],inactive
same,outcome,[5],inactive
same,AC50,[6],12.7 µM (active) and 18.4 µM (active)
same,outcome,[7],inactive
same,outcome,[8],inactive
same,outcome,[9],inactive
same,outcome,[10],inactive
same,outcome,[2],inactive
O=P(OCC(Br)CBr)(OCC(Br)CBr)OCC(Br)CBr (stereo not given),outcome,[1],inactive
same,outcome,[2],inactive
O=S(=O)(F)C(F)(F)C(F)(F)C(F)(F)C(F)(F)C(F)(F)C(F)(F)C(F)(F)C(F)(F)F,outcome,[1],inactive
same,outcome,[3],inactive
same,outcome,[4],inactive
same,outcome,[5],inactive
same,outcome,[6],inactive
same,outcome,[7],inactive
same,outcome,[8],inactive
same,outcome,[9],inactive
same,outcome,[10],inactive
same,outcome,[2],inactive
O=c1ssc(Cl)c1Cl,AC50,[1],7.41 µM (active)
same,AC50,[2],11.1 µM (active)
CCOP(=S)(OCC)SCSc1ccc(Cl)cc1,AC50,[1],0.0408 µM (active)
same,AC50,[2],3.97 µM (active)
FC(F)(F)C(F)(C(F)(F)F)C(F)(F)C(F)(F)CC1CO1 (stereo not given),outcome,[1],inactive
same,outcome,[3],inactive
same,outcome,[4],inactive
same,outcome,[5],inactive
same,outcome,[6],inactive
same,outcome,[7],inactive
same,outcome,[8],inactive
same,outcome,[9],inactive
same,outcome,[10],inactive
same,outcome,[2],inactive
CC(O)C(F)(F)C(F)(F)F (stereo not given),outcome,[1],inactive
same,outcome,[3],inactive
same,outcome,[4],inactive
same,outcome,[5],inactive
same,outcome,[6],inactive
same,outcome,[7],inactive
same,outcome,[8],inactive
same,outcome,[9],inactive
same,outcome,[10],inactive
same,outcome,[2],inactive
C=CC(=O)OCC(CC)(COC(=O)C=C)COC(=O)C=C,AC50,[1],2.87 µM (active)
same,AC50,[2],2.7 µM (active)
CC(Cl)CN(C)C (stereo not given),outcome,[1],inactive
same,AC50,[2],0.016 µM (active)
CCOP(=S)(S)OCC,outcome,[1],inactive
same,outcome,[2],inactive
O=C(O)C(F)(F)OC(F)(F)C(F)(F)OC(F)(F)C(=O)O,outcome,[1],inactive
same,outcome,[3],inactive
same,outcome,[4],inactive
same,outcome,[5],inactive
same,outcome,[6],inactive
same,outcome,[7],inactive
same,outcome,[8],inactive
same,outcome,[9],inactive
same,outcome,[10],inactive
same,outcome,[2],inactive
COP(=O)(CCC(=O)NCO)OC,outcome,[3],inactive
same,outcome,[5],inactive
same,outcome,[6],inactive
same,outcome,[7],inactive
same,outcome,[9],inactive
CC(C)Nc1ccc(Nc2ccccc2)cc1,AC50,[1],20 µM (active)
same,AC50,[2],30.6 µM (active)
CCCCC(CC)COC(=O)c1c(Br)c(Br)c(Br)c(Br)c1C(=O)OCC(CC)CCCC (stereo not given),outcome,[1],inactive
same,outcome,[2],inactive
CCOP(=S)(OCC)SCn1nnc2ccccc2c1=O,outcome,[1],inactive
same,outcome,[2],inactive
COP(N)(=S)OC,outcome,[1],inactive
same,outcome,[2],inactive
Nc1ccc([N+](=O)[O-])cc1Cl,outcome,[1],inactive
same,outcome,[2],inactive
OCC(F)(F)OC(F)(F)C(F)(F)OC(F)(F)C(F)(F)OC(F)(F)CO,outcome,[1],inactive
same,outcome,[3],inactive
same,outcome,[4],inactive
same,outcome,[5],inactive
same,AC50,[6],23 µM (active) and 22.1 µM (active)
same,outcome,[7],inactive
same,AC50,[8],7.09 µM (active)
same,outcome,[8],inactive
same,outcome,[9],inactive
same,outcome,[10],inactive
same,outcome,[2],inactive
N#Cc1c(-c2ccc(Cl)cc2)[nH]c(C(F)(F)F)c1Br,outcome,[1],inactive
same,AC50,[2],20 µM (active)
O=C(O)C(F)(F)C(F)(F)C(=O)O,outcome,[1],inactive
same,outcome,[3],inactive
same,outcome,[4],inactive
same,outcome,[5],inactive
same,outcome,[6],inactive
same,outcome,[7],inactive
same,outcome,[8],inactive
same,outcome,[9],inactive
same,outcome,[10],inactive
same,outcome,[2],inactive
c1ccc2c(c1)sc1ccccc12,outcome,[1],inactive
same,outcome,[2],inactive
CCOP(=S)(NC(C)C)Oc1ccccc1C(=O)OC(C)C (stereo not given),outcome,[1],inactive
same,outcome,[2],inactive
ClC(Cl)=C(c1ccc(Cl)cc1)c1ccccc1Cl,AC50,[1],9.38 µM (active)
same,AC50,[2],9.39 µM (active)
CC(C)(C)c1ccccc1OP(=O)(Oc1ccccc1)Oc1ccccc1,outcome,[1],inactive
same,AC50,[2],20 µM (active)
OCC(F)(F)OC(F)(F)C(F)(F)OC(F)(F)C(F)(F)OC(F)(F)F,outcome,[1],inactive
same,AC50,[3],58.5 µM (active) and 45.8 µM (active)
same,outcome,[4],inactive
same,outcome,[5],inactive
same,outcome,[6],inactive
same,AC50,[7],43.8 µM (active) and 44 µM (active)
same,AC50,[8],45.6 µM (active)
same,outcome,[8],inactive
same,AC50,[9],46.5 µM (active) and 50.9 µM (active)
same,AC50,[10],21.2 µM (active)
same,outcome,[10],inactive
same,AC50,[2],20.9 µM (active)
same,outcome,[2],inactive
O=S1(=O)OCC2C(CO1)C1(Cl)C(Cl)=C(Cl)C2(Cl)C1(Cl)Cl (stereo not given),outcome,[1],inactive
same,outcome,[2],inactive
COP(=O)(O)OC,outcome,[1],inactive
same,outcome,[2],inactive
